Of roughly 8,800 targets only a part is listed; those with a hit were picked by preference. About 0.5% of all pairs of compound and target were hits.
Legend:
Test in all cases: log2 fold change, soluble protein after heating vs DMSO (PISA); higher = thermal stabilisation; K562 lysate, 10 uM; active = over 0.2 and 3.5 SD of the protein, either way, in both replicates (recomputed)
nilotinib = compound: Cc1cn(-c2cc(NC(=O)c3ccc(C)c(Nc4nccc(-c5cccnc5)n4)c3)cc(C(F)(F)F)c2)cn1 [nilotinib]
Procedure, shortened: (§1)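 Thermal stability, expressed as log-two fold change relative to solvent controls, is given from duplicates. Crude K562 extract in PBS pH 7.4 with 1 mM MgCl2, at 1 mg/mL protein, was treated with 10 μM compound for 30 min and heated in aliquots for 3 min across 48°C-58°C. After pooling, adjustment to 0.5% NP-40 at 4°C and centrifugation at 21,000xg for 90 min, supernatant protein was measured by TMTpro 16plex LC-MS/MS with channel sums equalised.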

[1] = compound: Cc1nc(Nc2n[nH]c3c2CN(C(=O)N[C@H](CN(C)C)c2ccccc2)C3(C)C)c2sccc2n1
Procedure, shortened: as §1

dasatinib = compound: Cc1nc(Nc2ncc(C(=O)Nc3c(C)cccc3Cl)s2)cc(N2CCN(CCO)CC2)n1 [dasatinib]
Procedure, shortened: as §1

[2] = compound: Cc1ncc(-c2ccnc(Nc3ccc(S(C)(=O)=O)cc3)n2)n1C(C)C
Procedure, shortened: as §1

[3] = compound: Cn1cc(-c2ccc3c(c2)CCN3C(=O)Cc2cccc(C(F)(F)F)c2)c2c(N)ncnc21
Procedure, shortened: as §1

quisinostat = compound: Cn1cc(CNCC2CCN(c3ncc(C(=O)NO)cn3)CC2)c2ccccc21 [quisinostat]
Procedure, shortened: as §1

tipifarnib = compound: Cn1cncc1[C@@](N)(c1ccc(Cl)cc1)c1ccc2c(c1)c(-c1cccc(Cl)c1)cc(=O)n2C [tipifarnib]
Procedure, shortened: as §1

[4] = compound: NC(=O)Nc1cc(-c2cccc(F)c2)sc1C(=O)N[C@H]1CCCNC1
Procedure, shortened: as §1

[5] = compound: NC(=O)c1cnc(N[C@@H]2CCCC[C@@H]2N)nc1Nc1cccc(-n2nccn2)c1
Procedure, shortened: as §1

[6] = compound: NC1(c2ccc(-c3nc4ccn5c(=O)[nH]nc5c4cc3-c3ccccc3)cc2)CCC1
Procedure, shortened: as §1

[7] = compound: NCC(=O)Nc1ccc(-n2nc(C(F)(F)F)cc2-c2ccc3c(ccc4ccccc43)c2)cc1
Procedure, shortened: as §1

vorinostat = compound: O=C(CCCCCCC(=O)Nc1ccccc1)NO [vorinostat]
Procedure, shortened: as §1

silmitasertib = compound: O=C(O)c1ccc2c(c1)nc(Nc1cccc(Cl)c1)c1ccncc12 [silmitasertib]
Procedure, shortened: as §1

[8] = compound: O=C1NC(=O)C(c2cnc3ccccn23)=C1c1cn2c3c(cc(F)cc13)CN(C(=O)N1CCCCC1)CC2
Procedure, shortened: as §1

entospletinib = compound: c1cn2cc(-c3ccc4cn[nH]c4c3)nc(Nc3ccc(N4CCOCC4)cc3)c2n1 [entospletinib]
Procedure, shortened: as §1

Measured: log2 fold change

TRIM25 (UniProt Q14258)
inactive: nilotinib 0.014 | [1] 0.027 | dasatinib -0.003 | [2] -0.001 | [3] -0.002 | quisinostat 0.002 | tipifarnib -0.001 | [4] -0.001 | [5] -0.019 | [6] 0.023 | [7] 0.013 | silmitasertib -0.046 | [8] -0.018 | entospletinib 0.011
active: vorinostat -0.59

TUBA4A (UniProt P68366)
Chain of UniProt P68366 (P68366 whole entry, looked up): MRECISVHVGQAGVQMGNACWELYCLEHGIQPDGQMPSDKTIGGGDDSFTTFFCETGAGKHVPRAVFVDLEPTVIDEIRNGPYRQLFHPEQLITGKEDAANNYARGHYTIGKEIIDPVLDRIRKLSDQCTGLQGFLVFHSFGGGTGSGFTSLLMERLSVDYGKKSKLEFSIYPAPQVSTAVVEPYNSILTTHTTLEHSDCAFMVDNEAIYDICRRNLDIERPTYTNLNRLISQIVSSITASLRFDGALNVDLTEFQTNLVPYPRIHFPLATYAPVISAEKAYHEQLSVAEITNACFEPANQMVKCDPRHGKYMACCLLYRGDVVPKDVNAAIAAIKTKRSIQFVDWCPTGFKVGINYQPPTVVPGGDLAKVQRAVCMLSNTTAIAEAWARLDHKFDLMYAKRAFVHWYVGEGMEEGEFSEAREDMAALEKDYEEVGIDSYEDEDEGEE
active: vorinostat -0.736
inactive: nilotinib 0.036 | [1] -0.024 | dasatinib -0.09 | [2] -0.009 | [3] 0.02 | quisinostat -0.024 | tipifarnib -0.012 | [4] 0.034 | [5] 0.022 | [6] -0.003 | [7] 0.066 | silmitasertib 0.077 | [8] 0.051 | entospletinib -0.045

TMEM70 (UniProt Q9BUB7)
Chain of UniProt Q9BUB7 (Q9BUB7 whole entry, looked up): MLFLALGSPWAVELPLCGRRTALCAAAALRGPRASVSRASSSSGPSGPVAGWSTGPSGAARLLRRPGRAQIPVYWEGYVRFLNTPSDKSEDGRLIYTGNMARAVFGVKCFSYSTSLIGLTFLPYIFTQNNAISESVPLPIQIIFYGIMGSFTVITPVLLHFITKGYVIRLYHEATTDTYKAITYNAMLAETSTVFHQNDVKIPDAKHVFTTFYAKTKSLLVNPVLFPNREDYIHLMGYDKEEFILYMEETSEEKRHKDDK
inactive: nilotinib -0.05 | [1] -0.046 | dasatinib -0.065 | [2] 0.023 | [3] -0.003 | quisinostat -0.206 | tipifarnib -0.007 | [4] 0.02 | [5] 0.009 | [6] -0.001 | [7] -0.081 | vorinostat 0.122 | silmitasertib 0.017 | [8] -0.108 | entospletinib 0.015

THOC5 (UniProt Q13769)
Chain of UniProt Q13769 (Q13769 whole entry, looked up): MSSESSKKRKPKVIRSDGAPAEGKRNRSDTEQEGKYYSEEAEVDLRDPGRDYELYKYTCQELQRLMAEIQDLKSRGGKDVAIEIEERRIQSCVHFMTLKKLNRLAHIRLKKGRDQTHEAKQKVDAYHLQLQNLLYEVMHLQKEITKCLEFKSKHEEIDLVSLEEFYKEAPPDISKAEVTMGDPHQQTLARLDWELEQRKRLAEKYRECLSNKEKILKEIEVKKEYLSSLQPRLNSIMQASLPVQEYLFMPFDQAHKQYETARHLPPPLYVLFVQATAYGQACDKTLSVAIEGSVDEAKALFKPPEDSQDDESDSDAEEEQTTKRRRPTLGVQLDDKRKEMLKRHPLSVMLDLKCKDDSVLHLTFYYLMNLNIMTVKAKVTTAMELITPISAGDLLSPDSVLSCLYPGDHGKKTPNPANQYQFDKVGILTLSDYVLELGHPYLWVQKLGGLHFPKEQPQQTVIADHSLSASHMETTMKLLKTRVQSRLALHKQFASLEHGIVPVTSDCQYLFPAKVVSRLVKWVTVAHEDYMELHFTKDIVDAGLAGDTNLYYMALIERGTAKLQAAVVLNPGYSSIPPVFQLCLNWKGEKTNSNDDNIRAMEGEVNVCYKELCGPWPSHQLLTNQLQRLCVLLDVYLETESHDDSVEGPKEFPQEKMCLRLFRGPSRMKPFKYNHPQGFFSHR
inactive: nilotinib -0.035 | [1] 0.006 | dasatinib -0.014 | [2] -0.036 | [3] 0.029 | quisinostat -0.006 | tipifarnib -0.019 | [4] 0.021 | [5] 0.009 | [6] -0.01 | [7] 0.012 | vorinostat -0.077 | silmitasertib 0.011 | [8] 0.008 | entospletinib -0.009

TRIM23 (UniProt P36406)
Chain of UniProt P36406 (P36406 whole entry, looked up): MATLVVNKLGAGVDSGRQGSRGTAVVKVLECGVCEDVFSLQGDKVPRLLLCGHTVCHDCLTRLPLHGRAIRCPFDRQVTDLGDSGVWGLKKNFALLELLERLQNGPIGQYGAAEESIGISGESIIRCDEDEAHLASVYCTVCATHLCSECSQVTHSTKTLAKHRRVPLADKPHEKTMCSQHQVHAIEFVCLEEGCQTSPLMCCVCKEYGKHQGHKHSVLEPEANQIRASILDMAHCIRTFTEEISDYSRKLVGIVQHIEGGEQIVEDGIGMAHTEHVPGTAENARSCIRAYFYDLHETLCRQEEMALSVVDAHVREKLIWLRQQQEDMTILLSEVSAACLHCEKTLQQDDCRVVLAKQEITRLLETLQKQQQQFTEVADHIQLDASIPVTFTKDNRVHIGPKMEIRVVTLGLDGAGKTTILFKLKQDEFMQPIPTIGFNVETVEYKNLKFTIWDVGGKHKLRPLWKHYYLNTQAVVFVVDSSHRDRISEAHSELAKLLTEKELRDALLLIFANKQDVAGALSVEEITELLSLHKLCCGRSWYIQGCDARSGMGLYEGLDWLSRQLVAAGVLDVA
inactive: nilotinib 0.107 | [1] -0.004 | dasatinib -0.005 | [2] -0.046 | [3] 0.136 | quisinostat -0.044 | tipifarnib 0.023 | [4] 0.005 | [5] 0.072 | [6] 0.037 | [7] 0.064 | vorinostat 0.073 | silmitasertib -0.03 | [8] -0.02 | entospletinib -0.032

TUBE1 (UniProt Q9UJT0)
Chain of UniProt Q9UJT0 (Q9UJT0 whole entry, looked up): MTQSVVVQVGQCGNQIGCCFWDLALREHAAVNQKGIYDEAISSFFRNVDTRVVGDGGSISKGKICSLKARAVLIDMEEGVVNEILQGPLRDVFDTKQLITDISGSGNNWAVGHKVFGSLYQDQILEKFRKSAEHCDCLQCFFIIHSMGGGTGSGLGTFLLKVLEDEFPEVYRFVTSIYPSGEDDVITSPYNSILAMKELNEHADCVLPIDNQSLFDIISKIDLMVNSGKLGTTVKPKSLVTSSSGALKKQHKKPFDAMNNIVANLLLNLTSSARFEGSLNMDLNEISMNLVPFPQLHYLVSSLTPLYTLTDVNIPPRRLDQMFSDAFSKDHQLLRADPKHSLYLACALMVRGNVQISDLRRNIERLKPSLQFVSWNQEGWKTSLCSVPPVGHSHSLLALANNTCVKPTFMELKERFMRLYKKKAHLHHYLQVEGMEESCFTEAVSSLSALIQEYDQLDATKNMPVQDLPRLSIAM
inactive: nilotinib 0.036 | [1] -0.051 | dasatinib 0.017 | [2] -0.046 | [3] -0.028 | quisinostat -0.037 | tipifarnib 0.029 | [4] 0.064 | [5] 0.007 | [6] 0.025 | [7] 0.024 | silmitasertib -0.049 | [8] -0.036 | entospletinib -0.027
active: vorinostat -0.264

TBL3 (UniProt Q12788)
inactive: nilotinib -0.009 | [1] 0.025 | dasatinib -0.013 | [2] 0.016 | [3] 0.011 | quisinostat -0.046 | tipifarnib 0.008 | [4] 0.056 | [5] -0.032 | [6] -0.052 | [7] 0.015 | silmitasertib -0.011 | [8] -0.001 | entospletinib -0.023
active: vorinostat -0.263

TSPAN13 (UniProt O95857)
Chain of UniProt O95857 (O95857 whole entry, looked up): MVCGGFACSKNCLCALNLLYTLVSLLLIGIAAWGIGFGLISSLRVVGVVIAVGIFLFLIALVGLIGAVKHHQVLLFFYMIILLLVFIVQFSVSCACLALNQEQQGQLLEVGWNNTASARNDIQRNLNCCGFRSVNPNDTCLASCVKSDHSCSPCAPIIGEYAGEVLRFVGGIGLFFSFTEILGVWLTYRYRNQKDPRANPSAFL
inactive: nilotinib -0.067 | [1] 0.02 | dasatinib -0.054 | [2] 0.121 | [3] -0.35 | quisinostat 0.034 | tipifarnib -0.032 | [4] -0.126 | [5] 0.035 | [6] 0.132 | [7] -0.024 | vorinostat 0.104 | silmitasertib -0.008 | [8] 0.008 | entospletinib -0.015

TRIP13 (UniProt Q15645)
active: vorinostat -0.472
inactive: nilotinib -0.002 | [1] -0.031 | dasatinib 0.003 | [2] 0.049 | [3] 0.046 | quisinostat -0.065 | tipifarnib 0.007 | [4] 0.026 | [5] 0.002 | [6] -0.031 | [7] 0.002 | silmitasertib 0.061 | [8] -0.002 | entospletinib 0.022

TUBB1 (UniProt Q9H4B7)
Chain of UniProt Q9H4B7 (Q9H4B7 whole entry, looked up): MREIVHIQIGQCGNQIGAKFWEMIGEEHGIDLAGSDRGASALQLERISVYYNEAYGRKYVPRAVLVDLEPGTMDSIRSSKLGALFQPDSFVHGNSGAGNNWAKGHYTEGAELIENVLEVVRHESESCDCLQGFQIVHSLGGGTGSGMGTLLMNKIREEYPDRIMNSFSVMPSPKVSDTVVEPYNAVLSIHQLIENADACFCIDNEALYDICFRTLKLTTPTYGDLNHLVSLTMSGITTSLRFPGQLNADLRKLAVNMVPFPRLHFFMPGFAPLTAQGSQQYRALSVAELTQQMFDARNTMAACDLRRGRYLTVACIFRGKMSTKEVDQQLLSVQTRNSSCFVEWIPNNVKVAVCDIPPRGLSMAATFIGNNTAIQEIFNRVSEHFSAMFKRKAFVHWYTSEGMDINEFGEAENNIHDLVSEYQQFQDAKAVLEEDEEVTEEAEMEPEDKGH
inactive: nilotinib 0.095 | [1] -0.013 | dasatinib -0.043 | [2] -0.004 | [3] 0.002 | quisinostat 0.079 | tipifarnib 0.03 | [4] 0.009 | [5] -0.006 | [6] -0.019 | [7] -0.038 | silmitasertib -0.003 | [8] 0.033 | entospletinib 0.011
active: vorinostat -0.326

TMPO (UniProt P42167)
Chain of UniProt P42167 (P42167 whole entry, looked up): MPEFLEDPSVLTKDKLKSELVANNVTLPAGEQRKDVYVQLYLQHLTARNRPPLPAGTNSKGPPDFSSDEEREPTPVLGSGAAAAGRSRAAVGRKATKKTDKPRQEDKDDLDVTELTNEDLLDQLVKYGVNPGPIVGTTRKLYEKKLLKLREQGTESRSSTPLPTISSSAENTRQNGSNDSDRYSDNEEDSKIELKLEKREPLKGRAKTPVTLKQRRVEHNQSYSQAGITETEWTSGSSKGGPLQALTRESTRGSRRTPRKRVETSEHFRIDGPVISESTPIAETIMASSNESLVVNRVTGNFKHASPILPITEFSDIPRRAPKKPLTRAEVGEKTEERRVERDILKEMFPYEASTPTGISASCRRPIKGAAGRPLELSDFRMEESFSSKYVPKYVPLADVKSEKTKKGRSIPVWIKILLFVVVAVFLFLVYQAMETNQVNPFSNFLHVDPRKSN
inactive: nilotinib -0.033 | [1] -0.003 | dasatinib 0.008 | [2] -0.042 | [3] -0.016 | quisinostat 0.061 | tipifarnib -0.034 | [4] 0.009 | [5] -0.011 | [6] 0.007 | [7] 0.021 | vorinostat 0.104 | silmitasertib 0.012 | [8] -0.032 | entospletinib -0.031

TROAP (UniProt Q12815)
Chain of UniProt Q12815 (Q12815 whole entry, looked up): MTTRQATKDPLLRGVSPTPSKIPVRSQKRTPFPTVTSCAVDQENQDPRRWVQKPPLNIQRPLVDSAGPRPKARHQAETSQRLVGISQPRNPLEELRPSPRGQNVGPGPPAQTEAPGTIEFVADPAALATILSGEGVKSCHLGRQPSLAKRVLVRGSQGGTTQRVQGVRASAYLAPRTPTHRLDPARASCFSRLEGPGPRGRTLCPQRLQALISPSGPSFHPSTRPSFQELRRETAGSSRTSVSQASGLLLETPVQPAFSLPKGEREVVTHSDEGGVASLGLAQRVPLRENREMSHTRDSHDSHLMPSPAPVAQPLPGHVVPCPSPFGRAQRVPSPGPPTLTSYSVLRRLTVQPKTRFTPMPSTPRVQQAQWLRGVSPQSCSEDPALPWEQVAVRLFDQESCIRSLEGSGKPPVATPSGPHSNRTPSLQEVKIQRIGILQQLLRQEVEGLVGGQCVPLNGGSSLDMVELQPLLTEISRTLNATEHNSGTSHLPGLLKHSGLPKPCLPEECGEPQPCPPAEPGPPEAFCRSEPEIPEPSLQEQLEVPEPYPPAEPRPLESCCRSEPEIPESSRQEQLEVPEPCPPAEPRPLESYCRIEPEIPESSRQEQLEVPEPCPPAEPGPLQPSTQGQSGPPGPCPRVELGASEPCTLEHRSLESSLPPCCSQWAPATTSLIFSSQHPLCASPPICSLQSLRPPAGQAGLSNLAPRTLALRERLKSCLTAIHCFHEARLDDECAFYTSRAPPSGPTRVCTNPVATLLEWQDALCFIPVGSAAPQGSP
active: vorinostat -0.382
inactive: nilotinib -0.041 | [1] 0.023 | dasatinib -0.071 | [2] 0.037 | [3] 0.043 | quisinostat -0.096 | tipifarnib -0.005 | [4] 0.007 | [5] 0.031 | [6] -0.018 | [7] 0.003 | silmitasertib 0.003 | [8] 0.014 | entospletinib -0.057

TTMP isoform 3 (UniProt Q5BVD1)
inactive: nilotinib 0.118 | [1] -0.023 | dasatinib -0.079 | [2] -0.022 | [3] -0.046 | quisinostat -0.475 | tipifarnib -0.089 | [4] 0.048 | [5] 0.116 | [6] -0.113 | [7] 0.253 | vorinostat 0.191 | silmitasertib -0.074 | [8] 0.167 | entospletinib -0.032

TMEM199 (UniProt Q8N511)
Chain of UniProt Q8N511 (Q8N511 whole entry, looked up): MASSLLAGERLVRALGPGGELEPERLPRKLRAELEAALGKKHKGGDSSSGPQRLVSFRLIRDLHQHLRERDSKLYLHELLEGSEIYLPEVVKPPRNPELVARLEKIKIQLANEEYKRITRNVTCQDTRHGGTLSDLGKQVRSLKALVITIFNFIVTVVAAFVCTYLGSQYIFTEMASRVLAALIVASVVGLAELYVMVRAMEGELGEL
inactive: nilotinib 0.005 | [1] 0.005 | dasatinib -0.011 | [2] 0.001 | [3] 0.046 | quisinostat 0.031 | tipifarnib 0.026 | [4] 0 | [5] 0.005 | [6] 0.068 | [7] 0.021 | vorinostat 0.13 | silmitasertib -0.017 | [8] -0.005 | entospletinib 0.008

TTI2 (UniProt Q6NXR4)
active: vorinostat -0.303
inactive: nilotinib 0.022 | [1] 0.029 | dasatinib -0.051 | [2] 0.044 | [3] 0.01 | quisinostat -0.009 | tipifarnib -0.018 | [4] -0.003 | [5] 0.049 | [6] -0.013 | [7] 0.05 | silmitasertib 0.015 | [8] 0.034 | entospletinib 0.005

TRAPPC6A isoform 2 (UniProt O75865)
inactive: nilotinib 0.015 | [1] -0.09 | dasatinib -0.026 | [2] 0.02 | [3] -0.058 | quisinostat 0.006 | tipifarnib 0.048 | [4] -0.048 | [5] -0.008 | [6] 0.076 | [7] -0.048 | vorinostat -0.038 | silmitasertib 0.013 | [8] -0.002 | entospletinib -0.157

TK1 (UniProt P04183)
inactive: nilotinib -0.009 | [1] 0.002 | dasatinib 0.004 | [2] 0.003 | [3] -0.009 | quisinostat -0.03 | tipifarnib 0.015 | [4] -0.005 | [5] -0.043 | [6] -0.003 | [7] 0.04 | vorinostat -0.028 | silmitasertib -0.001 | [8] 0.014 | entospletinib 0.035

TYMS (UniProt P04818)
Chain of UniProt P04818 (P04818 whole entry, looked up): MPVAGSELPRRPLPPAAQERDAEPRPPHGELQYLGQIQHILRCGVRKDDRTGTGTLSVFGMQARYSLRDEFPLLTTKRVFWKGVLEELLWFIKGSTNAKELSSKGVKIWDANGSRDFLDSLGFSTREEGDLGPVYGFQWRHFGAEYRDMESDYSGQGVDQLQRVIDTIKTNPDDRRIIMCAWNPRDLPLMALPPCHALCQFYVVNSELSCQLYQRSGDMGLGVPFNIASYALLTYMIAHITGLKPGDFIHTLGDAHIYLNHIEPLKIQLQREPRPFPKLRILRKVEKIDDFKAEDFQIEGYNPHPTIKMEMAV
active: vorinostat -0.231
inactive: nilotinib 0.012 | [1] -0.032 | dasatinib -0.023 | [2] -0.015 | [3] 0.01 | quisinostat -0.001 | tipifarnib -0.02 | [4] 0.034 | [5] 0.015 | [6] -0.032 | [7] -0.02 | silmitasertib 0.009 | [8] -0.005 | entospletinib 0.031

TBC1D8B (UniProt Q0IIM8)
inactive: nilotinib 0.021 | [1] -0.035 | dasatinib 0.01 | [2] 0.015 | [3] -0.042 | quisinostat -0.061 | tipifarnib 0.036 | [4] 0.034 | [5] -0.042 | [6] -0.034 | [7] 0.036 | vorinostat 0.147 | silmitasertib -0.037 | [8] 0.011 | entospletinib 0.131

TPM1 isoform 4 (UniProt P09493)
inactive: nilotinib 0.02 | [1] 0 | dasatinib 0.004 | [2] -0.031 | [3] 0.004 | quisinostat 0.023 | tipifarnib -0.008 | [4] -0.016 | [5] -0.018 | [6] -0.019 | [7] -0.053 | vorinostat 0.052 | silmitasertib -0.03 | [8] -0.041 | entospletinib 0.006

TDRKH (UniProt Q9Y2W6)
inactive: nilotinib -0.01 | [1] -0.077 | dasatinib -0.059 | [2] 0.018 | [3] 0.028 | quisinostat -0.087 | tipifarnib -0.048 | [4] 0.041 | [5] 0.003 | [6] 0.067 | [7] -0.031 | vorinostat -0.223 | silmitasertib 0.024 | [8] -0.052 | entospletinib 0.056

Source: the supplement of paper PMC10849652
